# Measured values taken from PubChem BioAssay (NCATS).
# A number with no mark means an inactive call. Results filed as inconclusive are left out. Calls of active or inactive are those of the source. Unless noted, the call rests on the fitted dose curve; in most records, active means well fitted curve in the direction sought with a large enough effect; inconclusive means small, poorly fitted or top-dose-only effect, or another doubt; inactive means no such curve, though single readings can be large; an effect the other way counts as inactive or inconclusive.
# Test system: not listed separately
# Experiment: qHTS for differential inhibitors of proliferation of Plasmodium falciparum line HB3 (AID 1886);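 further: parasites grown with compound for 72 h before SYBR Green readout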; further: potency means the concentration at half of the fitted maximal effect;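 on activity change, negative = inhibition: plate controls were vehicle for no effect and reference inhibitor for full effect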
# Conditions: Potency: Plasmodium falciparum HB3 proliferation inhibition; series mostly up to 28.7 µM; activity change, negative = inhibition: at the top concentration
Structure (SMILES),Potency,"activity change, negative = inhibition [%]"
CC(C)[C@@]1(NC(=O)[C@@H]2C[C@@H]3c4cccc5[nH]cc(c45)C[C@H]3N(C)C2)O[C@@]2(O)C3CCCN3C(=O)[C@H](Cc3ccccc3)N2C1=O (stereo not given in full),0.891 µM (active),
C[C@]12CC[C@H](O)CC1=CCC1C2CC[C@]2(C)C(=O)CC[C@@H]12 (stereo not given in full),,-15.4
CCCN1CCc2cccc3c2C1Cc1ccc(O)c(O)c1-3 (stereo not given),2 µM (active),
CC(C)C[C@H]1C(=O)N2CCCC2[C@]2(O)O[C@](NC(=O)[C@@H]3C=C4c5cccc6[nH]c(Br)c(c56)C[C@H]4N(C)C3)(C(C)C)C(=O)N12 (stereo not given in full),1.58 µM (active),

# Test system: not listed separately
# Experiment: qHTS Assay for Identification of Small Molecule Inducers of Hypoxia Response (AID 2120; active means well fitted curve in the direction sought with a large enough effect in the signal ratio, with a control signal flat, not every such curve was filed as active; the % refers to the signal ratio; further: 0% is about no effect)
# Conditions: hypoxia response reporter cells, beta-lactamase ratio readout; series mostly up to 104 µM; activation: at the top concentration
# Summary of the method: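 HRE-beta-lactamase reporter in CellSensor HRE-bla ME-180 cells, 2500 cells/well in Opti-MEM with 0.5% dialyzed FBS; compounds tested as titration series, 17 h at 37 degrees C. CCF4 substrate 2.5 h at room temperature; AC50 from 460/530 nm ratio.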
Structure (SMILES),outcome,activation [%]
O=C(O)COc1ccc(Cl)cc1Cl,inactive,
ClC1=C(Cl)C2(Cl)C3C4C=CC(C4)C3C1(Cl)C2(Cl)Cl (stereo not given),,3.08
O=S1OCC2C(CO1)C1(Cl)C(Cl)=C(Cl)C2(Cl)C1(Cl)Cl (stereo not given),,3.63
c1ccc(N=Nc2ccccc2)cc1,,-0.36
CCOCN(C(=O)CCl)c1c(C)cccc1CC,,3
CNC(=O)O/N=C/C(C)(C)SC,,0.288
CCNc1nc(Cl)nc(NC(C)C)n1,,0.645
C=CCc1ccc(OC)cc1,,1.49
ClC1=C(Cl)C2(Cl)C3C(Cl)C=CC3C1(Cl)C2(Cl)Cl (stereo not given),,1.11
ClC1=C(Cl)C2(Cl)C3C4CC(C5OC45)C3C1(Cl)C2(Cl)Cl (stereo not given),,1.84
ClC(Cl)=C(c1ccc(Cl)cc1)c1ccc(Cl)cc1,inactive,
CCc1cccc(CC)c1N(COC)C(=O)CCl,,2.62
C/C=C/c1ccc2c(c1)OCO2,,-0.0046
C=CCc1ccc2c(c1)OCO2,,-0.604
COP(=S)(OC)Oc1ccc([N+](=O)[O-])cc1,,2.46

# Target: Ferritin light chain (Equus caballus) (UniProt P02791)
# Sequence (P02791 2-175 limits assumed): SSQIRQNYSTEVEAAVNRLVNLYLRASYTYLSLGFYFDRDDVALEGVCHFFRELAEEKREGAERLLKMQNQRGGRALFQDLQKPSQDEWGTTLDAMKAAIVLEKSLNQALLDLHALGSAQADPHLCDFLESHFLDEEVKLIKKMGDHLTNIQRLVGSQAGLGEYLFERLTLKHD
# Experiment: qHTS Validation Assay for Identification of Novel General Anesthetics (AID 2323); further: on the % scale 0 is the no-effect control and ±100 the full control effect
# Conditions: horse apoferritin, anesthetic-site fluorescent probe displacement; series mostly up to 76.9 µM; activity change, negative = inhibition: at the top concentration
# Summary of the method: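 Competitive displacement of the profluorescent anesthetic 1-AMA (50% saturated, PBS) from 10 uM apoferritin, 10 min, room temperature. Activity is normalized 380/535 nm fluorescence; concentration-response fitted with a four-parameter Hill equation.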
row,Structure (SMILES),"activity change, negative = inhibition [%]"
1,CC(C)[C@@]1(NC(=O)[C@@H]2C[C@@H]3c4cccc5[nH]cc(c45)C[C@H]3N(C)C2)O[C@@]2(O)C3CCCN3C(=O)[C@H](Cc3ccccc3)N2C1=O (stereo not given in full),-14.3
2,C[C@]12CC[C@H](O)CC1=CCC1C2CC[C@]2(C)C(=O)CC[C@@H]12 (stereo not given in full),-13.3
3,CCCN1CCc2cccc3c2C1Cc1ccc(O)c(O)c1-3 (stereo not given),57.8

# Target: ATP-dependent DNA helicase Q1 (Homo sapiens) (UniProt P46063)
# Sequence (P46063 whole entry, looked up): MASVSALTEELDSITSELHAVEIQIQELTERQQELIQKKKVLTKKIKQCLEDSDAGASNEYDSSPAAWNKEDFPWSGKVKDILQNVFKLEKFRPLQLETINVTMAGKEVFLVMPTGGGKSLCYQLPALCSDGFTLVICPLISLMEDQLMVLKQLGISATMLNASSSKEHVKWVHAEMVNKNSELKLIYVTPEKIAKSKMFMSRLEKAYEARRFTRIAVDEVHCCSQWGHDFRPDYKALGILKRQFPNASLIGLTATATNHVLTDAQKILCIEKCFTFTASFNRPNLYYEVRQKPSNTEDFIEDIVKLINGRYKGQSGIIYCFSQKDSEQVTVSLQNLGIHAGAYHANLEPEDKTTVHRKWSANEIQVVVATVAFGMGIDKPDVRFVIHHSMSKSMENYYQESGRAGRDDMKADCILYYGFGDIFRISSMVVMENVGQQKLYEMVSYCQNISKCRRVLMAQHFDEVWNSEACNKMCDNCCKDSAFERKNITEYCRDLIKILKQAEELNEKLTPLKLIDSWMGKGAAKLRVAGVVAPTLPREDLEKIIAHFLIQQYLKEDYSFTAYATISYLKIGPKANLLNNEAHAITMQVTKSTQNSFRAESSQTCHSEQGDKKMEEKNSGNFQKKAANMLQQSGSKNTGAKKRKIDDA
# Experiment: qHTS Validation Assay for Inhibitors of RecQ-Like Dna Helicase 1 (RECQ1) (AID 2353);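 further: plate controls were DMSO vehicle for no effect and enzyme-free control for full effect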
# Conditions: recombinant RECQ1 helicase DNA unwinding assay; series mostly up to 25.6 µM; activity change, negative = inhibition: at the top concentration
# Summary of the method: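 50 nM RECQ1T1 preincubated 15 min with compound in Tris pH 8.0 buffer with MgCl2, DTT, Tween-20 and 2.5 ug/ml poly(dI-dC); started with 200 nM TAMRA/BHQ-2 forked duplex and 2 mM ATP. Unwinding read as fluorescence (525/598 nm), two reads 2 h apart.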
row,Structure (SMILES),"activity change, negative = inhibition [%]"
1,CC(C)[C@@]1(NC(=O)[C@@H]2C[C@@H]3c4cccc5[nH]cc(c45)C[C@H]3N(C)C2)O[C@@]2(O)C3CCCN3C(=O)[C@H](Cc3ccccc3)N2C1=O (stereo not given in full),-17
2,C[C@]12CC[C@H](O)CC1=CCC1C2CC[C@]2(C)C(=O)CC[C@@H]12 (stereo not given in full),2.81
3,CCCN1CCc2cccc3c2C1Cc1ccc(O)c(O)c1-3 (stereo not given),-0.0896
